# Measurements from PMC5540273 (PLoS ONE, 2017).
# Experiments:
# Details in all cases: concentration: 1 μM,replicates: in singlicate; n = 1
# CAMK1 = tested on: CAMK1
# CAMK2A = tested on: CAMK2A
# CAMK2B = tested on: CAMK2B
# CAMK2D = tested on: CAMK2D
# CAMK2G = tested on: CAMK2G
# CAMK4 = tested on: CAMK4
# CAMKK1 = tested on: CAMKK1
# CAMKK2 = tested on: CAMKK2
# CASK = tested on: CASK
# CDC2L1 = tested on: T1, CDC2L1
# T1 construct: gene CDK11B
# CDC2L2 = tested on: CDC2L2
# CDC2L5 = tested on: T2, CDC2L5
# T2 construct: gene CDK13
# CDK11 = tested on: T3, CDK11
# T3 construct: gene CDK19
# CDK2 = tested on: CDK2
# CDK3 = tested on: CDK3
# CDK4-cyclinD1 = tested on: CDK4-cyclinD1
# CDK4-cyclinD3 = tested on: CDK4-cyclinD3
# CDK4 = tested on: CDK4
# CDK5 = tested on: CDK5
# CDK7 = tested on: CDK7
# 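Note: KINOMEscan kinase panel screen.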
Compound,%Inh (CAMK1) [%],%Inh (CAMK2A) [%],%Inh (CAMK2B) [%],%Inh (CAMK2D) [%],%Inh (CAMK2G) [%],%Inh (CAMK4) [%],%Inh (CAMKK1) [%],%Inh (CAMKK2) [%],%Inh (CASK) [%],%Inh (CDC2L1) [%],%Inh (CDC2L2) [%],%Inh (CDC2L5) [%],%Inh (CDK11) [%],%Inh (CDK2) [%],%Inh (CDK3) [%],%Inh (CDK4-cyclinD1) [%],%Inh (CDK4-cyclinD3) [%],%Inh (CDK4) [%],%Inh (CDK5) [%],%Inh (CDK7) [%]
O=C(Nc1cccc(C(F)(F)F)c1)c1cccc(Oc2ccc3nccn3n2)c1,1,0,0,0,0,0,8,0,17,1,3,0,0,11,22,18,19,0,0,0
O=C(NOCC1CC1)c1cc(Br)c(F)c(F)c1Nc1ccc(I)cc1Cl,0,0,0,0,0,0,0,0,0,0,0,0,0,0,14,0,17,14,0,0
Cc1ccc(CC(=O)N2CCc3cc(-c4cn(C)c5ncnc(N)c45)ccc32)cc1 [GSK2634758],7,0,0,16,22,0,5,19,7,0,21,0,72,5,0,0,0,26,10,1
c1ccc(Oc2ccc(Nc3ccnc4ccc(-c5ccccn5)cc34)cc2)cc1 [GW407034],1,0,0,7,16,0,0,9,8,0,0,0,12,0,15,0,12,0,93.1,0
COc1cccc(C2=C(Nc3cccc(Cl)c3)C(=O)NC2=O)c1 [SB-341556],1,22,0,14,27,0,3,4,43,0,0,0,0,7,4,0,14,0,0,14
Cn1ccc2ncnc(Oc3ccc(NC(=O)Nc4cncc(C(F)(F)F)c4)c(Cl)c3)c21,0,0,0,0,0,0,0,14,0,0,0,51,97.7,0,0,0,0,0,0,0
Cl.Cl.NC[C@H](CC1CCCCC1)NC(=O)c1ccc(-c2ccnc3[nH]ccc23)s1 [GSK1581428],37,0,0,7,5,0,40,27,4,0,0,0,4,11,0,0,23,25,0,94.6
NC(=O)Nc1sc(-c2ccc(F)cc2)cc1C(N)=O [GW789449],12,0,0,2,0,0,12,7,15,0,0,14,0,0,17,30,0,0,0,19
Cc1ccc(Nc2ccnc(Nc3ccc4c(c3)CS(=O)(=O)C4)n2)cc1O.Cl [GW579362],62,0,0,29,42,0,24,31,12,44,46,0,0,89,77,88,73,43,95,23
COc1ccc(Nc2nccc(N3CCC(NC(=O)c4cccc(C#N)c4)C3)n2)cc1 (stereo not drawn) [GSK1379730],0,0,0,0,6,0,8,10,0,0,0,0,4,0,26,34,0,36,7,0
Cc1cccc2c(-c3ccncc3)c(-c3ccc(F)cc3)nn12.Cl [GW461487],0,0,0,29,32,0,0,11,3,0,0,0,0,0,0,0,0,36,0,0
COC(=O)Nc1nc2cc(Oc3ccc(NC(=O)Nc4cc(C(F)(F)F)ccc4Cl)cc3)ccc2[nH]1.Cl [GW697465],5,0,0,0,7,0,2,0,0,0,12,6,66,37,10,20,0,50,0,89
C[C@@H](Oc1cc(-n2cnc3ccc(-c4ccncc4)cc32)sc1C(N)=O)c1ccccc1Cl [GSK483724],40,15,0,31,37,0,34,59,14,0,7,0,73,30,36,0,0,27,1,0
COc1cc2c(Nc3ccc(NC(=O)c4ccccc4)cc3)ncnc2cc1OCCCN1CCOCC1 [GSK301329],40,0,0,0,1,0,0,0,17,0,7,0,0,0,2,0,0,7,0,24
Cc1ccc2c(-c3ccnc(Nc4ccc(C(F)(F)F)cc4)n3)cnn2n1 [GW819776],0,0,0,0,0,0,19,0,21,0,0,0,0,15,13,0,0,16,0,47
CC(C)S(=O)(=O)N1CCN(Cc2ccc3c(c2)nc(NC(=O)c2ccsc2)n3C[C@H](O)c2ccccc2)CC1 [GW635815],25,0,0,11,39,0,44,61,22,0,4,0,6,0,25,0,0,42,0,8
N#Cc1cccc(C(=O)NC2CCN(c3ccnc(Nc4ccc(F)cc4)n3)C2)c1 (stereo not drawn) [GSK1379708],9,0,0,0,0,0,0,0,15,0,0,0,4,0,0,0,0,10,0,0

Compound,%Inh (CAMK1) [%],%Inh (CAMK2A) [%],%Inh (CAMK2B) [%],%Inh (CAMK2D) [%],%Inh (CAMK2G) [%],%Inh (CAMK4) [%],%Inh (CAMKK1) [%],%Inh (CAMKK2) [%],%Inh (CASK) [%],%Inh (CDC2L1) [%],%Inh (CDC2L2) [%],%Inh (CDC2L5) [%],%Inh (CDK11) [%],%Inh (CDK2) [%],%Inh (CDK3) [%],%Inh (CDK4-cyclinD1) [%],%Inh (CDK4-cyclinD3) [%],%Inh (CDK4) [%],%Inh (CDK5) [%],%Inh (CDK7) [%]
Cl.Nc1n[nH]c2cc(-c3ccccn3)ccc12 [GSK2189892],23,0,0,2,24,0,0,9,0,1,23,0,2,0,0,0,0,0,0,0
CS(=O)(=O)Nc1ccc(-c2ccnc3[nH]ccc23)cc1 [GSK993273],36,6,7,16,24,0,8,0,21,0,0,0,45,0,15,0,0,0,0,37
COc1cc2nccc(Nc3ccc(Oc4ccccc4)cc3)c2cc1OC.Cl [GI261656],20,0,0,16,18,0,7,17,0,0,28,0,0,0,0,0,0,44,0,0
CN(c1ccccc1CNc1nc(Nc2ccc3c(c2)CC(=O)N3)ncc1C(F)(F)F)S(C)(=O)=O,0,22,18,0,59,0,58,64,0,0,0,0,0,58,55,0,34,0,83,67
O=C(NCC1CC1)c1ccc(-c2cc(C(=O)NC3CC3)ccc2F)cc1 [GW810445],0,0,0,0,0,0,0,0,41,0,0,7,32,0,7,0,0,1,0,0
CCCC(=O)Nc1n[nH]c2ncccc12 [SB-601436],0,13,0,0,0,0,0,0,0,0,0,0,0,0,1,0,0,0,0,0
O=C(Nc1n[nH]c2cc(-c3ccco3)ccc12)C1CC1 [SB-737447],5,39,34,3,4,0,4,5,17,0,7,19,0,49,7,0,6,5,11,38
CNC(=O)c1ccccc1Nc1nc(Nc2cccc(CS(C)(=O)=O)c2)ncc1C.O=CO [GSK1520489],76,1,0,16,34,0,88,91.2,59,0,0,0,0,16,36,0,19,30,0,89
Cn1cc(-c2cccc3c(N)c(C(N)=O)nnc23)cn1,33,7,2,15,0,0,5,6,4,1,7,10,19,17,30,8,7,0,3,26
CC(=O)Nc1ccc(-c2cc3ncnc(SCC(=O)O)c3s2)cc1,0,55,58,21,18,23,90.6,92.3,8,9,17,0,26,12,4,16,31,0,14,40
CCNCC(Cc1ccccc1)NC(=O)c1cc(Br)c(-c2ccnc3[nH]ccc23)s1.Cl.Cl (stereo not drawn) [GSK1383280],41,0,0,23,34,21,19,25,0,16,22,0,39,0,12,0,6,0,0,24
Cn1ccc2ncnc(Oc3ccc(NC(=O)Nc4cnn(C(C)(C)C)c4)c(Cl)c3)c21,9,0,17,0,2,7,0,0,10,0,0,45,99.6,0,0,0,0,0,2,27
C[C@@H]1CNc2c(sc3ccc4nc(-c5ccc(O)cc5)ccc4c23)C(=O)N1,16,35,36,32,23,30,40,58,0,0,6,0,37,0,12,30,0,4,25,82
COc1cc(Nc2nccc(N3CCC(NC(=O)c4cccc(C#N)c4)C3)n2)cc(OC)c1OC (stereo not drawn) [GSK1379751],3,0,0,0,17,0,0,3,3,0,36,0,12,0,0,5,0,27,0,0
C[C@@H]1CCN(C(=O)N2CCCC2)C[C@@H]1N(C)c1ncnc2[nH]ccc12,5,2,0,12,14,19,15,8,0,3,0,6,2,0,15,21,8,11,18,34
O=C(Nc1ccc(Oc2ccc3nc(NC(=O)C4CC4)cn3n2)c(F)c1)c1cccn(-c2ccccc2)c1=O,5,1,0,3,2,21,11,1,3,13,6,0,28,0,39,0,0,0,0,0
